For orientation: inhibition means the drop in the measured response relative to a control, in per cent.

For assay [1], the target named is Platelet-derived growth factor receptor beta (Homo sapiens) (UniProt P09619). The following applies: at 1 µM.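 Also: each value is a mean percent inhibition.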
Assay [2] addresses Tyrosine-protein kinase FRK (Homo sapiens) (UniProt P42685). The conditions noted are these: at 0.1 µM.
For assay [3] the target is unchanged. The conditions noted are these: at 1 µM.
For assay [4], the target named is Protein-tyrosine kinase 2-beta (Homo sapiens) (UniProt Q14289). The conditions noted are these: at 0.1 µM.
Assay [5] shares this target. The following applies: at 1 µM.
The target of assay [6] is Proto-oncogene tyrosine-protein kinase receptor Ret (Homo sapiens) (UniProt P07949). The following applies: at 0.1 µM.
For assay [7] the target is unchanged. The conditions noted are these: at 1 µM.
For assay [8], the system named is Proto-oncogene tyrosine-protein kinase receptor Ret (Homo sapiens), P07949 [V804L]. The following applies: at 0.1 µM.
Assay [9] has the same test system. The following applies: at 1 µM.
Assay [10] deals with Proto-oncogene tyrosine-protein kinase receptor Ret (Homo sapiens), P07949 [Y791F]. The conditions noted are these: at 0.1 µM.
The test system is the same in assay [11]. The conditions noted are these: at 1 µM.
Assay [12] concerns the target Macrophage-stimulating protein receptor (Homo sapiens) (UniProt Q04912). The conditions noted are these: at 0.1 µM.
For assay [13] the target is unchanged. The following applies: at 1 µM.
Assay [14] concerns the target Proto-oncogene tyrosine-protein kinase ROS (Homo sapiens) (UniProt P08922). The conditions noted are these: at 0.1 µM.
Assay [15] has the same target. The following applies: at 1 µM.
The target in assay [16] is Proto-oncogene tyrosine-protein kinase Src (Homo sapiens) (UniProt P12931). The conditions noted are these: at 0.1 µM.
Assay [17] shares this target. The following applies: at 1 µM.
In assay [18] the target is Tyrosine-protein kinase Srms (Homo sapiens) (UniProt Q9H3Y6). The following applies: at 0.1 µM.
Assay [19] has the same target. The following applies: at 1 µM.
In assay [20] the target is Tyrosine-protein kinase SYK (Homo sapiens) (UniProt P43405). The conditions noted are these: at 0.1 µM.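 Also: reported percentages are mean inhibition values for SYK.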

Chain of Tyrosine-protein kinase FRK (Homo sapiens) (P42685 whole entry): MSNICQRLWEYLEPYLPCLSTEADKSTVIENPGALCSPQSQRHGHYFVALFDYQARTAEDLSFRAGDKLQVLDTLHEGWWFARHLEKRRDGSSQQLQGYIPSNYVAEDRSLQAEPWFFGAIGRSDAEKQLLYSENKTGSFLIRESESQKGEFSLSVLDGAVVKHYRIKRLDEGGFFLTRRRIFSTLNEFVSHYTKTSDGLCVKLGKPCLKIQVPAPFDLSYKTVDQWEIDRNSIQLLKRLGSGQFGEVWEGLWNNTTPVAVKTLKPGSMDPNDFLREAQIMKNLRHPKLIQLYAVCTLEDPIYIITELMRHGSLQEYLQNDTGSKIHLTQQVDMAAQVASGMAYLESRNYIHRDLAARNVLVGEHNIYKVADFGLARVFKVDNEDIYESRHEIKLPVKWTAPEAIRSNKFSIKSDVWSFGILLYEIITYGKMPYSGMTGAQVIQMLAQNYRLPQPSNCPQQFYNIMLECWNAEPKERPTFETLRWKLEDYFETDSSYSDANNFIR
Chain of Tyrosine-protein kinase Srms (Homo sapiens) (Q9H3Y6 whole entry): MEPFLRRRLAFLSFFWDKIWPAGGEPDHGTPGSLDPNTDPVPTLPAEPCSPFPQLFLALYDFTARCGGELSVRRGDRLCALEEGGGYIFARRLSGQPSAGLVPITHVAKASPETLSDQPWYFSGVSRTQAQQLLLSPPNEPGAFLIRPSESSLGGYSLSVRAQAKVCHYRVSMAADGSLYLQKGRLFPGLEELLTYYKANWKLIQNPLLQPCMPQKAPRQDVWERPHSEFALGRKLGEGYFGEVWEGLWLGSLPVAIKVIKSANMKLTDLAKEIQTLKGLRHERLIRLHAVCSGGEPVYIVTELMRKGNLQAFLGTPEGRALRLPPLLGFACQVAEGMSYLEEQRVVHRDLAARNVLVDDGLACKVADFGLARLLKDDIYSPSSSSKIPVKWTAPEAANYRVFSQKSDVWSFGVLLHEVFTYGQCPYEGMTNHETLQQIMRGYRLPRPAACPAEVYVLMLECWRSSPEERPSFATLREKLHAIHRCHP
Chain of Proto-oncogene tyrosine-protein kinase Src (Homo sapiens) (P12931 2-536 limits assumed): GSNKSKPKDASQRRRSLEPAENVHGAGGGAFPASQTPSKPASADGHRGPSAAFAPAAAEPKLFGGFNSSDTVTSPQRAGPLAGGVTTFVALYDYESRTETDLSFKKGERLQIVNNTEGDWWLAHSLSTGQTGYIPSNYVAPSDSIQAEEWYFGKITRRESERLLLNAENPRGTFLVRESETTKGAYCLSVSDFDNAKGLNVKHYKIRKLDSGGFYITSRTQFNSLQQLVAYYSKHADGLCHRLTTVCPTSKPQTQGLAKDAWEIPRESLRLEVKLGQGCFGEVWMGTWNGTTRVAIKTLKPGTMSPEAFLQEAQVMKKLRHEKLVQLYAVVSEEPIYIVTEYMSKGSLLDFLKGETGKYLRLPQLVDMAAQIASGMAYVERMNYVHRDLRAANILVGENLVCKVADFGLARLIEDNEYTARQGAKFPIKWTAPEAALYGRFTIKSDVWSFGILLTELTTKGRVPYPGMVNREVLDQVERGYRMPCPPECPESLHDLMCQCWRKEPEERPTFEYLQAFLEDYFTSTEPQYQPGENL
Chain of Platelet-derived growth factor receptor beta (Homo sapiens) (P09619 whole entry): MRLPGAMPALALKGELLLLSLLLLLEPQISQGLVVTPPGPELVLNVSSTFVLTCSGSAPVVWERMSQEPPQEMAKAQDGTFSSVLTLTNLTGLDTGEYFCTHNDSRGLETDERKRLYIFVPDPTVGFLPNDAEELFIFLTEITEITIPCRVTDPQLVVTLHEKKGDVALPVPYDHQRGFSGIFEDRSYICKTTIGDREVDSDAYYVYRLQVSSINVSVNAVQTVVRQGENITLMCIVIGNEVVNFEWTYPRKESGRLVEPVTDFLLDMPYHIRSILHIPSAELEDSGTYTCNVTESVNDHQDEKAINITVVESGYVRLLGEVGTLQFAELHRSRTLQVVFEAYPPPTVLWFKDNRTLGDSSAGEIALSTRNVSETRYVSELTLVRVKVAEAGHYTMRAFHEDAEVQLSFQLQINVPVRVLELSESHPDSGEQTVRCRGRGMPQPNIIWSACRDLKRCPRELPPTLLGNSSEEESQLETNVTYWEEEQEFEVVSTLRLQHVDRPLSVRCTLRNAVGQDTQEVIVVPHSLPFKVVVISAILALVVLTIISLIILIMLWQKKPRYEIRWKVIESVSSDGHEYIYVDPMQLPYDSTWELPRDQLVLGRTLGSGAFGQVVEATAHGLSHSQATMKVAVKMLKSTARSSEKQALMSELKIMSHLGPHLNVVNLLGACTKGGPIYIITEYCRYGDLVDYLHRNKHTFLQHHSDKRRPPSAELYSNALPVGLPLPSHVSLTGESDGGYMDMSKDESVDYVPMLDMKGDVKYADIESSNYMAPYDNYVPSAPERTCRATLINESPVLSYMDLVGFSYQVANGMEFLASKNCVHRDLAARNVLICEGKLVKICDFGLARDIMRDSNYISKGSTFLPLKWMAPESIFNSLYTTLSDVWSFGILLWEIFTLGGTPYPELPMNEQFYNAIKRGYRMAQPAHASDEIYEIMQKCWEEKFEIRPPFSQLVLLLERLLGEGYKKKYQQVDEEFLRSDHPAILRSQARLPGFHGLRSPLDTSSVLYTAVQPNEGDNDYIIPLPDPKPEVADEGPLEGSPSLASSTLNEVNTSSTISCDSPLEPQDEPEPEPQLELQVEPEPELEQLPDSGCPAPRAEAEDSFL
Chain of Proto-oncogene tyrosine-protein kinase ROS (Homo sapiens) (P08922 whole entry): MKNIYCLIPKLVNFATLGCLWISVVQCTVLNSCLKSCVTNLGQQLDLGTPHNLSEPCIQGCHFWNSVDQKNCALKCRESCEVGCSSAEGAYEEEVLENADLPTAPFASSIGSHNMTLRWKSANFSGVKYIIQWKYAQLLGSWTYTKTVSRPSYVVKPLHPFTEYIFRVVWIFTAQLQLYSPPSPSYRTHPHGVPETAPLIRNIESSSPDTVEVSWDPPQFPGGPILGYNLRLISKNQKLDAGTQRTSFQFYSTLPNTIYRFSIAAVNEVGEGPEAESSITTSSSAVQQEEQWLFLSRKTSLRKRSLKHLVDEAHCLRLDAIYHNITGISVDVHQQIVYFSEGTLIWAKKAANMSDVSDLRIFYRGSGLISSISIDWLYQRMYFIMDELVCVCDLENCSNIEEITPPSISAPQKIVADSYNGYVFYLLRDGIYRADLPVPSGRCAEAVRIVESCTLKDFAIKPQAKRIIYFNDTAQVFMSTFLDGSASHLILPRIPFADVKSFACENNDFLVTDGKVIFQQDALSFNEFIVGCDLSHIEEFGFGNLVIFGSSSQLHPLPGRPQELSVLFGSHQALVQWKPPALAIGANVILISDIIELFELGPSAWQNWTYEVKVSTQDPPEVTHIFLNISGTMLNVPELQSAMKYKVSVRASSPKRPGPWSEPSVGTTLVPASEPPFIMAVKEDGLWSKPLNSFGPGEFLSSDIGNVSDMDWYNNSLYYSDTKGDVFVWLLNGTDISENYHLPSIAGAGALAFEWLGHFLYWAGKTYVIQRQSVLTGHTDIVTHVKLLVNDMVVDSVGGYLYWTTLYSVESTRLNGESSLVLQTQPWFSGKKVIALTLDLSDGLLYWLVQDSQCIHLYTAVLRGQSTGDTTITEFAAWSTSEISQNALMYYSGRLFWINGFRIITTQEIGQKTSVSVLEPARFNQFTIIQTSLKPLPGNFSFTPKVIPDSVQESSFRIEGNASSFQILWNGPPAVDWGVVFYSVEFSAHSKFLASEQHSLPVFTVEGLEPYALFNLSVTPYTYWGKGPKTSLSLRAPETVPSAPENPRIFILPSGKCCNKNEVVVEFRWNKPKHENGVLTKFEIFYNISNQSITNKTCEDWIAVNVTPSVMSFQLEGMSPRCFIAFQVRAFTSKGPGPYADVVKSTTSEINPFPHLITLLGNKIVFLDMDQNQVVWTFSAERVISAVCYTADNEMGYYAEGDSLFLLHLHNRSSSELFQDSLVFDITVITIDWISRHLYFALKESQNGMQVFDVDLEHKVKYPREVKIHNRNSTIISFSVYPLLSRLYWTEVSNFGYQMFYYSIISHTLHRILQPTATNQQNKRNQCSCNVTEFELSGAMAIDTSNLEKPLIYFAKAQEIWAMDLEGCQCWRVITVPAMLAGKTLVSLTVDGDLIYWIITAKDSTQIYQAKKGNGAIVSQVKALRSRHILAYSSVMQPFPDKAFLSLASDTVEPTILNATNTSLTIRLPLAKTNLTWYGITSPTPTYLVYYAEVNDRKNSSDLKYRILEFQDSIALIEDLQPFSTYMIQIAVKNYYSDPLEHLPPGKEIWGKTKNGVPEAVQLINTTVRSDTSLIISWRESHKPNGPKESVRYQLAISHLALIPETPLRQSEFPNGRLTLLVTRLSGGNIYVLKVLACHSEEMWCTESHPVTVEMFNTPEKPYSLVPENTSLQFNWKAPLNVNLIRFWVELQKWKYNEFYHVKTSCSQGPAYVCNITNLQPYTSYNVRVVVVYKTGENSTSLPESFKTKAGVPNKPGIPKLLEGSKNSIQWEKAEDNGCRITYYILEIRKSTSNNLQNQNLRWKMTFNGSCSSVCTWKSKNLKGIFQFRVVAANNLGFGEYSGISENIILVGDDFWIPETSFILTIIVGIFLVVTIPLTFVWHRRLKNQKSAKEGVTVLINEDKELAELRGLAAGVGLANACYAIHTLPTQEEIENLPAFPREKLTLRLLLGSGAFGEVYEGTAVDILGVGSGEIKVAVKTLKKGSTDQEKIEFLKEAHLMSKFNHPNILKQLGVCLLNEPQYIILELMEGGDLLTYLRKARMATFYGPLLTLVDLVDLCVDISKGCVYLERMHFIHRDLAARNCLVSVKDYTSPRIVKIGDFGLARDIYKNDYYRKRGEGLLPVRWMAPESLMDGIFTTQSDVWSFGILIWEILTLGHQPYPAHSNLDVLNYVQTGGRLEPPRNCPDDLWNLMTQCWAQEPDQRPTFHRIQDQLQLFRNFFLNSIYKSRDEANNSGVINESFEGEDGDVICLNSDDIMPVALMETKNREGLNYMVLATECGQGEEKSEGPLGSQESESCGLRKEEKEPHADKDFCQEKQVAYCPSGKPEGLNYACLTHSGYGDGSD

Regarding `COc1cccc(-c2c[nH]c3c(N/N=C/c4ccncc4)ncnc23)c1`, the inhibition in assay [1] worked out at 81.1%; in assay [2], 1.61%; in assay [3], 3.28%; in [4], 2.76%; in assay [5], 9.78%; in assay [6], 10.7%. For the same compound, the inhibition was found to be 37.9% in assay [7]; 7.65% in [8]; 30.7% in assay [9]; 10.2% in assay [10]; 39.7% in [11]; 9.37% in assay [12]. The inhibition in assay [13] was 42.4%; in assay [14], 4.61%; in assay [15], 14.4%; in [16] it was 29.8%; in assay [17], 77.3%; in assay [18], 1.92%. The inhibition in assay [19] was 11.8%; in assay [20], -4.09%.
Turning to `O=C(Nc1n[nH]c2cc(-c3ccc(F)cc3)ccc12)C1CC1`, the inhibition came to 7.77% in assay [1]; 1.74% in [2]; 2.21% in [3]; 9.12% in assay [4]; 9.39% in [5]; 2.79% in [6]. Also, the inhibition in assay [7] was found to be 3.73%; in assay [8], 2.36%; in assay [9], 3.06%; in [10], 4.2%; in assay [11], 2.03%; in assay [12], 3.73%. Moreover, the inhibition in [13] is 1.45%; in [14] it was 4.52%; in [15], 6.57%; in assay [16], 0.9%; in assay [17], 6.35%; in assay [18], -1.28%. In addition, the inhibition in assay [19] is -0.73%; in assay [20], -3.9%.
Regarding `COc1cccc(-n2ncc3c(N/N=C/c4ccc(F)cc4)ncnc32)c1`, the inhibition in assay [1] stood at 45.3%; in assay [2] it was 4.95%; in assay [3], 1.58%; in [4] it was 8.88%; in assay [5], 13.6%; in assay [6], 5.24%. Moreover, the inhibition in assay [7] stood at 14.9%; in assay [8] it was 2.47%; in assay [9], 7.65%; in assay [10] it was 1.26%; in assay [11] it was 18.6%; in assay [12], 3.4%. For the same compound, the inhibition in assay [13] is 13.7%; in assay [14], 3.85%; in assay [15], 8.02%; in [16] it was 14.6%; in [17], 49.2%; in assay [18] it was -1.01%. Further, the inhibition in assay [19] was 3.9%; in assay [20], -4.34%.
`Fc1cccc(COc2ccc(Nc3ncnc4sc(-c5ccco5)cc34)cc2Cl)c1`: the inhibition is 15% in assay [1]; 4.23% in [2]; 3.25% in assay [3]; 6.41% in assay [4]; 5.02% in [5]; 3.58% in assay [6]. Also, the inhibition in [7] is 5.02%; in [8], 5.96%; in assay [9], 11.1%; in assay [10] it was 8.01%; in assay [11], 6.83%; in [12] it was -0.84%. The inhibition was 3.24% in assay [13]; 1.53% in assay [14]; 8.29% in assay [15]; 7.3% in assay [16]; 6.58% in assay [17]; -3.52% in assay [18]. The values for the inhibition in [19] and in [20] were -1.36% and -3.2%, respectively.
For `Nc1ncc(-c2cccc(S(N)(=O)=O)c2)c2scc(-c3ccc(F)c(Cl)c3)c12`, the inhibition amounted to 53.4% in [1]; 2.22% in assay [2]; 14.2% in [3]; 2.23% in assay [4]; 20.8% in assay [5]; 11.8% in assay [6]. Also, the inhibition in assay [7] turned out to be 49%; in assay [8] it was 5.58%; in assay [9] it was 7.48%; in assay [10], 12.4%; in assay [11], 50.2%; in assay [12] it was 1.48%. For the same compound, the inhibition in assay [13] was 15.8%; in assay [14], -0.54%; in assay [15] it was 6.78%; in assay [16] it was 19.6%; in assay [17], 57.1%; in assay [18] it was -1.03%. The figures for the inhibition in [19] and in assay [20] were 6.75% and 0.28%, respectively.
Take `CCN1CCC(CC(=O)Nc2n[nH]c3nnc(-c4cccc(F)c4F)cc23)CC1`: the inhibition in assay [1] was 5.87%; in [2], 0.59%; in [3], -2.06%; in assay [4], 2.01%; in [5], 2.8%; in [6], 3.04%. Also, the inhibition in [7] was 1.36%; in assay [8], 3.31%; in assay [9], 3.73%; in assay [10] it was 4.22%; in assay [11], 6.9%; in [12], -3.31%. The inhibition in assay [13] was 1.81%; in assay [14], 1.13%; in [15], 3.93%; in assay [16], 5.1%; in [17] it was 0.53%; in assay [18] it was -0.09%. Besides, the inhibition in assay [19] was 0.68%; in [20], -0.02%.
`CN1CCC(n2cnc(-c3ccc(F)cc3)c2-c2ccnc(Nc3ccccc3)n2)CC1`: the inhibition in assay [1] was 44.7%; in assay [2] it was 0.85%; in [3], 1.83%; in [4], 4.25%; in assay [5] it was 5.64%; in assay [6], 6.59%. Also, the inhibition in assay [7] came to 18.3%; in assay [8], 4.17%; in assay [9] it was 7.13%; in assay [10] it was 7.03%; in assay [11], 36.2%; in [12] it was 2.65%. Also, the inhibition in [13] was determined as 4%; in assay [14], 1.54%; in assay [15] it was 4%; in assay [16], 9.92%; in assay [17], 11.8%; in assay [18], 1.77%. Further, the inhibition was 3.09% in [19] and 1.08% in assay [20].
On to `CCOc1ccc2c(-c3ccnc(Nc4cccc(C(F)(F)F)c4)n3)cnn2n1`, for which the inhibition is 20.5% in assay [1]; 2.02% in assay [2]; 0.63% in assay [3]; -2% in [4]; 3.33% in assay [5]; 0.9% in assay [6]. For the same compound, the inhibition in assay [7] was 5.18%; in assay [8], 5.38%; in assay [9] it was 6.22%; in assay [10], 7.78%; in assay [11], 12.4%; in [12], 4.92%. For the same compound, the inhibition in [13] was -3.11%; in [14] it was 2.05%; in assay [15], 15%; in assay [16], 4.83%; in assay [17], 3.76%; in assay [18] it was -3.13%. In addition, the inhibition in assay [19] is -1.56%; in assay [20], -1.67%.
Take `CNC(=O)c1cncc(/C=C/c2ccccc2Cl)c1`: the inhibition in assay [1] is 20%; in assay [2], 0.04%; in [3], 0.05%; in [4] it was -1.7%; in assay [5], -0.21%; in assay [6], 4.56%. Besides, the inhibition in assay [7] was found to be 7.64%; in assay [8] it was 0.9%; in assay [9] it was 10%; in [10] it was 0.47%; in [11] it was 22.8%; in [12], 2.22%. Besides, the inhibition was 7.21% in assay [13]; -2.16% in assay [14]; 2.7% in assay [15]; 10.1% in [16]; 7.14% in [17]; 1.76% in [18]. For the same compound, the figures for the inhibition in assay [19] and in assay [20] were 3.3% and 7.26%, respectively.
On to `COc1cc2c(cc1Nc1nc(Nc3ccsc3C(N)=O)c3cc[nH]c3n1)N(C(=O)CN(C)C)CCC2(C)C`, for which the inhibition in assay [1] is 62.7%; in assay [2] it was 2.92%; in assay [3], 8.45%; in [4], 88.3%; in assay [5], 96.7%; in assay [6] it was 8.13%. The inhibition in assay [7] was 14.1%; in assay [8] it was 12.9%; in assay [9], 38.1%; in assay [10] it was 8.97%; in assay [11], 18.7%; in assay [12], -4.25%. Further, the inhibition was 28.9% in [13]; 79.7% in [14]; 83.1% in assay [15]; 0.33% in assay [16]; 11.7% in assay [17]; -1.82% in [18]. Besides, the inhibition was -3.22% in [19] and -6.01% in [20].
As for `Fc1ccc(-c2cc(-c3c[nH]nc3-c3ccccn3)ccn2)cc1`, the inhibition was determined as 11.8% in assay [1]; 2.82% in assay [2]; 1.26% in [3]; 7.36% in [4]; 19.4% in assay [5]; 5.13% in assay [6]. The inhibition in assay [7] was 2.43%; in assay [8], 2.33%; in assay [9] it was 8.21%; in assay [10], 3.92%; in [11] it was 13.8%; in assay [12], 4.71%. Further, the inhibition in assay [13] was 8.86%; in assay [14] it was 6.8%; in assay [15] it was 8.14%; in [16], 0.27%; in assay [17] it was 9%; in [18], -0.96%. Further, the figures for the inhibition in assay [19] and in assay [20] were -1.26% and 0.3%, respectively.
For `CC(=O)NCc1cccc(C#Cc2cncnc2Nc2ccc(OCc3cccc(F)c3)c(Cl)c2)c1`, the inhibition is 6.15% in [1]; 1.61% in assay [2]; 1.03% in assay [3]; 3.96% in [4]; 0.92% in assay [5]; 3.99% in assay [6]. Moreover, the inhibition in assay [7] worked out at 20.2%; in assay [8], 2.58%; in [9], 6.73%; in assay [10], 1.6%; in assay [11], 3.42%; in [12] it was 5.44%. The inhibition amounted to 5.62% in [13]; 3.92% in [14]; 4.54% in assay [15]; 0.53% in assay [16]; 2.01% in assay [17]; 0.33% in assay [18]. The figures for the inhibition in assay [19] and in assay [20] were -1.05% and -2.37%, respectively.

Source of the values: ChEMBL document CHEMBL1961873, “Compounds: GSK PKIS; Assays: Nanosyn kinase panel” (2012).
